Experimental findings from PubChem BioAssay AID463212 (Sanford-Burnham Center for Chemical Genomics, 2010) are described below.

Hit rate of the full screen: of about 330,000 compounds, about 4,400 (1.3%) were called active. Many of the other results were omitted from the sample, so actives are more common in it than they were. Unmarked numbers belong to inactive results.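 The calls were made as follows: active = growth inhibition of the mutant yeast at or above 50%; inactive = the rest.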

The assay in a line: growth inhibition of tim23-1 ts yeast – luminescence, uHTS, primary screen (AID 463212).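 Also: temperature-sensitive mutant grown at 25 °C; plate controls were DMSO-treated mutant yeast for no effect and medium wells lacking yeast for full effect.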 To be noted: S. cerevisiae tim23-1 growth, BacTiter-Glo luminescence, 24 h; at 20 µM; hits give high values.
For the compound `CC(C)c1cc(C(=O)N/N=C/C(Br)=C/c2ccccc2)n[nH]1`, the inhibition (commonly the change of the read-out against control, counted positive when it falls) was 34.3%.
On to `Cc1cccc(-c2nnc(SCC(=O)O)n2Cc2ccccc2)c1`, for which the inhibition is 1.27%.
Regarding `CC1=NN(C(N)=S)C(=O)C1N=Nc1cc(Cl)ccc1Cl` (stereo not drawn), the inhibition is 36.9%.
`O=S(=O)(Nc1ccc(-c2ccc(N3CCOCC3)nn2)cc1)c1cc(Cl)ccc1Cl`: the inhibition is 36%.
Regarding `CCCCc1nccn1CCn1ccnc1CCCC`, the inhibition was 2.76%.
Take `COC(C[C@@H]1O[C@@H]1C(=O)[C@H](C)OCc1ccccc1)OC`: the inhibition is -16.7%.
With `COC(=O)c1cn(C)c2ccc(S(=O)(=O)N3CC(C)CC(C)C3)cc2c1=O` (stereo not drawn), the inhibition is 17.1%.
The same measure for `COc1cccc(N2C(=O)CN(Cc3ccccc3)C2=S)c1`: 44.3%; for `NC(=O)COc1ccc(/C=N/NC(=O)C2CCCN2S(=O)(=O)c2ccc(Cl)cc2)cc1` (stereo not drawn): 4.5%; for `O=C(N/N=C/c1cccc(Br)c1)c1ccc(N2CCCC2=O)cc1`: 12.3%.
For the compound `N#Cc1ccccc1S(=O)(=O)N1CCN(Cc2c(O)ccc3ccccc23)CC1`, the inhibition was 21.3%.
On to `CCc1nnc(NS(=O)(=O)c2ccc(NC(=S)NC(=O)c3cccs3)cc2)s1`, for which the inhibition is 18.7%.
For `O=C(Nc1nn(Cc2ccccc2F)cc1Br)c1cccs1`, the inhibition is 17.3%.
For the compound `Cc1cc(C(=O)OC(C)C(=O)NC2CCCCC2C)c(C)o1` (stereo not drawn), the inhibition was -5.23%.
Take `CCCNC(=O)Nc1ccccc1C(=O)Nc1ccc(OC)cc1`: the inhibition is 11%.
For the compound `CC1CCN(Cc2nc3c(c(=O)n(C)c(=O)n3C)n2CCc2ccccc2)CC1`, the inhibition was 5.06%.
On to `CN(c1ccc(OCC(=O)O)cc1)S(=O)(=O)c1ccc2ccccc2c1`, for which the inhibition was 3.8%.
`CC(C)=CCC/C(C)=C/C(=O)O`: the inhibition is 8.44%.
With `COc1ccc(Oc2cn[nH]c2-c2ccc(OC)cc2O)cc1`, the inhibition is 66.3% (active).
Take `COc1cccc(CN2C(=O)CCC2(C)C(=O)NC2CCCCCC2)c1` (stereo not drawn): the inhibition was -1.86%.
On to `CCCn1c(N)c(C(=O)CSc2nnc3n2CCCCC3)c(=O)[nH]c1=O`, for which the inhibition is 7.27%.
Take `CCOc1ccc(OCC(=O)Nc2c3c(nn2C(C)(C)C)CS(=O)(=O)C3)cc1`: the inhibition was 11.1%.
The same measure for `CCc1noc(C)c1C(=O)Nc1nc(-c2ccccc2)cs1`: 22.5%; for `COc1cc2c(cc1OC)C(/C=C/c1ccco1)=NCC2`: -9.38%.
Turning to `COc1ccc(C(=O)ON=C2c3ccccc3-c3ccccc32)cc1OC`, the inhibition was 0.197%.
Consider `CC(CC(=O)N1CCN(S(=O)(=O)c2ccccc2)CC1)n1cncn1` (stereo not drawn), for which the inhibition was 7.53%.
`CC(C)c1ccc(S(=O)(=O)N2CCN(C(C)C(=O)NC3CCCC3)CC2)cc1` (stereo not drawn): the inhibition is 13.4%.
In the case of `Cc1cc(=O)oc(C)c1C(=O)NC1CC(C)(C)NC(C)(C)C1`, the inhibition is 13.7%.
With `COC(=O)c1ccc2c(C(C)(C)O)c(C(C)(C)O)[nH]c2c1`, the inhibition was 5.76%.
For `Cc1onc(NC(=O)c2ccc([N+](=O)[O-])o2)c1Br`, the inhibition was 55.6% (active).
The same measure for `Cc1c([N+](=O)[O-])c(N)nn1C`: -8.73%; for `Cc1ccc(NC(=S)N2CCN(c3ncccn3)CC2)cc1C`: 19%.
Turning to `CC1CCN(C(=S)c2cccc([N+](=O)[O-])c2)CC1`, the inhibition is 21.4%.
With `C[C@H](NC(=O)C1CC(=O)N(c2ccc3c(c2)OCO3)C1)C(=O)NCc1ccco1` (stereo partly drawn), the inhibition is 13.9%.
Turning to `Cc1ccc(-c2cc(C(=O)N3CCc4ccccc4C3)no2)cc1`, the inhibition is 15.5%.
The same measure for `C(=N/N1CCN(c2ccccc2)CC1)/c1cccs1`: 15.3%; for `O=C(NC(=S)NC1CCCCC1)c1ccc(Cl)cc1`: 67.3% (active).
For the compound `O=S(=O)(Nc1cccc(-n2cnnn2)c1)c1cnc(Cl)c(Cl)c1`, the inhibition was -3.26%.
Under `O=C1NC(Nc2nc3ccccc3s2)(C(F)(F)F)C(=O)N1C1CCCCC1` (stereo not drawn) stands 58.9% (active); under `Cn1nc(C(F)(F)F)c2cc(C(=O)N3CCOCC3)sc21`, 3.93%; under `CN(c1ccccc1)S(=O)(=O)c1cccc(NC(=O)Cc2c(F)cccc2Cl)c1`, 23.3%.
Turning to `N#C/C(=C\c1cccnc1)C(=O)Nc1ccc(SC(F)F)cc1`, the inhibition is 76.7% (active).
The same measure for `Cc1cc(C)cc(OCC(=O)Nc2cc(NC(=O)COc3cc(C)cc(C)c3)cc(C(=O)O)c2)c1`: 1.96%; for `CCS(=O)(=O)Nc1cccc(-c2cc(-c3ccccc3)c3cc(C)ccc3n2)c1`: 29.6%; for `COc1ccc(C/C(N)=N/OC(=O)c2ccco2)cc1OC`: 2.63%.
Under `COC(=O)[C@]1(C)N[C@H](c2ccc(-c3ccc(Cl)c(Cl)c3)cc2)[C@@H]2C(=O)N(C)C(=O)[C@@H]21` stands 30.7%.
Take `CCN(CC)C(=O)c1nc[nH]c1C(=O)N(C)Cc1ccccc1`: the inhibition is 8.93%.
In the case of `Cc1ccccc1-n1nc(SCC(=O)O)sc1=S`, the inhibition is -2.14%.
Under `O=C(Nc1ccc(NC(=O)c2ccc3c(c2)OCO3)cc1)c1cccc(Cl)c1` stands 1.12%; under `COc1ccc(CCNC(=O)C2CCCN(Cc3nc(-c4cccc(Cl)c4)oc3C)C2)cc1OC` (stereo not drawn), 7.77%; under `Cc1ccccc1CSc1nnc(Cn2c(=O)sc3ccccc32)n1C`, 18.7%.
Under `O=C1[C@@H](c2ccccc2)[C@@H](c2ccccc2)N1c1cccnc1` stands 70.3% (active).
`Clc1ccc(Nc2nc(-c3cccs3)cs2)nc1`: the inhibition was 70.7% (active).
Under `Clc1ccc(Nc2ccc3ccccc3n2)cc1` stands 84.8% (active).
In the case of `O=C1c2cccc3c([N+](=O)[O-])ccc(c23)C(=O)N1CC1CCCO1` (stereo not drawn), the inhibition is 87% (active).
The same measure for `C/C(CC(=O)Nc1cccc(F)c1)=N\NC(=O)C(=O)NC1CCCCC1`: 18.3%.
For `O=C(Nc1ccc(N2CCN(C(=O)c3cccs3)CC2)cc1)c1cccnc1Cl`, the inhibition was 12.9%.
For the compound `Cc1ccc2c(c1)c1ncnc(N3CCc4ccccc4C3)c1n2C`, the inhibition was 51% (active).
Take `Cc1cc(N2CCOCC2)nc2ccc(NC(=S)N3CCN(Cc4ccccc4)CC3)cc12`: the inhibition is 7.08%.
For `O=C(Nc1ccncc1)c1ccc(Cl)c([N+](=O)[O-])c1`, the inhibition was -42.5%.
On to `COCCNC(=O)COc1ccc(N(C)S(=O)(=O)c2ccc3ccccc3c2)cc1`, for which the inhibition is 19.5%.
Under `Cc1c(C(=O)N2CCCc3ccccc32)oc2ccccc12` stands 23.8%.
As to `NC(=NC(=O)c1ccccc1)C1=C(O)CCC1=O`, the inhibition is 15.3%.
Take `CC(C)N(C(=O)[C@H]1C[C@H](CC(=O)NC(C)(C)C)C(=O)N2CCc3c([nH]c4ccc(Cl)cc34)[C@]12C)C(C)C`: the inhibition was 43.7%.
The same measure for `CCc1ccc(NC(=O)Cn2nc(C)c([N+](=O)[O-])c2C)cc1`: 25.5%.
`C=CCNC(=O)c1ccc2c3n(nc2c1)-c1ccc(C)cc1CO3`: the inhibition is 57.6% (active).
As to `Cc1c(S(=O)(=O)NC(C)c2ccccc2)c(=O)n(C)c(=O)n1C` (stereo not drawn), the inhibition was 0.038%.
As for `Cc1ccc(Nc2nc(-c3ccc(O)cc3O)cs2)nc1`, the inhibition was 65.9% (active).
For `Cc1cccc(Oc2c([N+](=O)[O-])c(=O)n(C)c3ccccc23)c1`, the inhibition was 56% (active).
Take `CSc1ccccc1NC(=O)COC(=O)CCCOc1ccc(C)cc1`: the inhibition is -1.47%.
In the case of `CN(Cc1ccccc1)C(=O)COC(=O)c1ccccc1Nc1ccccc1`, the inhibition was 42%.
In the case of `CCCCCCc1ccc(O)cc1O`, the inhibition was 62.8% (active).
Consider `O=C(Nc1ccccc1F)c1ccc(S(=O)(=O)N2CCCCCC2)cc1`, for which the inhibition was 34.9%.
As to `O=C(CN1C(=O)C2C3C=CC(C3)C2C1=O)NCC1COc2ccccc2O1` (stereo not drawn), the inhibition is 18.2%.
On to `CC(C)(C)n1nnnc1C(c1ccccc1F)N1CCN(C(=O)c2ccco2)CC1` (stereo not drawn), for which the inhibition is 19.8%.
For `Fc1ccccc1/C=C1\CCCC2=C1Nc1ncnn1C2c1ccccc1F` (stereo not drawn), the inhibition is 34%.
For the compound `CC(C)c1ccc(NC(=S)NC2CC3C=CC2C3)cc1` (stereo not drawn), the inhibition was 50.9% (active).
As for `O=c1c2cc(Br)ccc2nc(-c2cccc(Cl)c2)n1O`, the inhibition was 65.8% (active).
As for `CCn1c(CSc2nncn2-c2ccc(OC)cc2)nc2cc(S(=O)(=O)N(C)C)ccc21`, the inhibition is 8.84%.
Turning to `Cc1cccc(C(C)C)c1NC(=O)COC(=O)C1CC(=O)N(Cc2ccccc2)C1` (stereo not drawn), the inhibition is -6%.
Under `O=C(CNc1cccc(S(=O)(=O)N2CCCCC2)c1)Nc1ccccc1F` stands 14.8%; under `Cc1ccc(-c2ccc(/C=N/NC(=O)CN3CCOCC3)o2)cc1[N+](=O)[O-]`, 55.9% (active).
Under `CC1CCN(C(=S)c2ccc(-c3ccc(Cl)cc3Cl)o2)CC1` stands 17.6%; under `CC(Oc1cccc(NC(=O)c2cccs2)c1)C(=O)c1ccccc1` (stereo not drawn), 34.3%; under `COc1ccc(-c2cc(C3CCN(c4ncccc4[N+](=O)[O-])CC3)[nH]n2)cc1`, 57.6% (active).
`CSc1ccc(S(=O)(=O)NC2CCCCC2)cc1`: the inhibition is 31.1%.
Under `Nc1ccccc1SC(C[N+](=O)[O-])c1ccccc1` (stereo not drawn) stands 81.4% (active); under `Cc1ccc(C(=O)NCC(=O)NCc2cc(=O)n(C)c(=O)n2C)cc1`, 16.1%.
The same measure for `CC1CCC2(CC1)NC(=O)N(Cc1nnc(-c3cccs3)o1)C2=O` (stereo not drawn): 8.03%; for `COC(=O)C(C)NC(=O)COc1ccc2ccccc2c1` (stereo not drawn): 7.67%.
Regarding `Oc1ccc(C2Nc3cccc4cccc(c34)N2)cc1`, the inhibition was 23.4%.
For `O=C(NCCc1ccc(F)cc1)c1ccc(S(=O)(=O)N2CCCCC2)cc1`, the inhibition is 53.6% (active).
The same measure for `CC(=O)NC1CCN(CC(=O)Nc2nccs2)CC1`: 8.15%.
On to `O=C(/C=C/c1ccccc1)N/C(=C/c1ccccc1)C(=O)Nc1ccccc1O`, for which the inhibition is 19.1%.
Under `O=C(COC(=O)c1ccccc1)c1ccc2c(c1)OCCO2` stands 16.5%; under `O=S(=O)(c1ccc(SCc2ccc(Br)cc2)nc1)N1CCOCC1`, 6.55%; under `COc1cccc2c1CCC(NC(C)=O)C2=O` (stereo not drawn), 0.522%.
For `C=CCOc1ccc(/C=C2/C(=O)ON=C2C)cc1OCC`, the inhibition is 22.6%.
